# Assay results reported in PubChem BioAssay AID743130 (Broad Institute, 2013).
# Unmarked numbers belong to inactive results.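 The calls were made as follows: active = fitted curve rises past 20% activation at a concentration no higher than the top valid tested dose; inactive = activity opposite to the expected signal increase, and the rest.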
# Assay: Rlm1 cell wall stress reporter activators, dose response, S. cerevisiae reporter strain, C. neoformans project, dry powder (AID 743130)
# Details: S. cerevisiae Rlm1-lacZ reporter, luminescence, 4 h, active compounds read high
compound,measurement,setting,value
Cc1ccc(OCCn2c(=S)[nH]c3ccccc32)c(C(C)C)c1,maximal activation,at 0.135 µM,2.35%
same,maximal activation,at 0.26 µM,3.69%
